HT1080 IDH1KD tx: kills HT-1080 cells with IDH1 knockdown | HT-1080 IDH1 knockdown viability, ATP luminescence, 48 h | 2% of 360,000 active | AID 686971 | Potency, µM (series often up to 46.1 µM), usual class: cytotoxic
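CellTiter-Glo luminescence after 48 h compound exposure at 37 degrees C of IDH1-knockdown HT-1080 cells in 5% FBS RPMI. %Activity scaled between DMSO wells and cell-free media wells, with curves fitted and assigned curve classes.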
HT1080NT lethal: kills 2HG-producing HT-1080-NT fibrosarcoma cells. HT-1080-NT fibrosarcoma viability, CellTiter-Glo ATP luminescence, 48 h. Potency, µM (top dose mostly 46.1 µM), most hits filed as cytotoxic. 1.6% of 360,000 active. AID 686970;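 note: NT is the 2HG producing partner of a matched IDH1 knockdown line; nearly all actives have a fitted effect of over 55% in size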
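HT-1080-NT fibrosarcoma cells (2HG-overproducing), 750 cells/well in RPMI with 5% FBS, dosed after 2 h and incubated 48 h at 37C. CellTiter-Glo luminescence normalized to DMSO and no-cell wells; concentration-response curves fitted and classed.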
TDP1 cell CPT: growth inhibition of DT40 Tdp1-/-;hTDP1 cells with camptothecin (screen for TDP1 inhibitors); chicken DT40 Tdp1-/-;hTDP1 cells + 20 nM CPT, ATP luminescence, 48 h; Potency, µM (top dose mostly 46.2 µM), most hits filed as inhibitors; 12% of 420,000 active; AID 686979; note: nearly all actives have a fitted effect of over 55% in size
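Cell growth measured by CellTiter-Glo luminescence after a minimum 48 h, 37 C compound exposure with 20 nM CPT in Tdp1-knockout DT40 cells stably expressing hTDP1, seeded 400/well; qHTS titration format.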
IL-1B inflam inh: blocks inflammasome-driven IL-1 beta release; THP-1 LPS/ATP IL-1B secretion, AlphaLISA, 16 h; hits give low values; activity change, % at 57.5 µM; 4.7% of 360,000 active; in the data active = activity change below about -50%; inconclusive = mostly about -30% to -49%
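THP-1 cells pretreated 1 hr with compounds (up to 57.5 uM final), then stimulated with LPS (250 ng/mL final) plus ATP (1.25 mM final); secreted IL-1B measured by AlphaLISA after 16 hr, decreased signal indicating inhibition.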
TDP1 cell noCPT: qHTS for Inhibitors of human tyrosyl-DNA phosphodiesterase 1 (TDP1): qHTS in cells in absence of CPT | Potency, µM (titrated, usually from 46.2 µM), actives largely listed as inhibitors | 15% of 420,000 active | DT40 Tdp1-/- hTDP1 cells, no CPT, ATP luminescence, 48 h; note: nearly all actives have a fitted effect of over 55% in size
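Growth of hTDP1-complemented DT40 Tdp1-knockout cells is measured by ATP luminescence after at least 48 hr compound exposure at 37 °C, with DMSO substituting for the 20 nM CPT used in the parallel screen.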
A number is an active result; i = inactive; ? = inconclusive; nt = no result shown; ! = a repeat was not active; [ ] = another dose, or the depositor's remark. A selection: hits, their analogues and other compounds. The true share with any hit is near 19%. Unless noted, calls come from the whole dose curve; as a rule, active = well fitted curve in the direction sought with a large enough effect; inconclusive = small, poorly fitted or top-dose-only effect, or another doubt; inactive = no such curve, though single readings can be large; an effect the other way counts as inactive or inconclusive.

SMILES	HT1080 IDH1KD tx	HT1080NT lethal	TDP1 cell CPT	IL-1B inflam inh	TDP1 cell noCPT
Cc1cccc(N(C)C(=O)CCNS(=O)(=O)c2ccc3c(c2)CCN3C(=O)C2CC2)c1	nt	nt	16.4µM	nt	20.6µM
C/C=C\C(=O)Nc1cccc(C2=NOC3(C2)C[C@@H](C(N)=O)N(C(=O)CC(c2ccccc2)c2ccccc2)C3)c1 (stereo partly specified)	i	i	?	i	16µM
O=C(CCOc1ccccc1)Nc1ccc(S(=O)(=O)Nc2ncccn2)cc1	i	i	i	i	i
O=C1CC(NS(=O)(=O)c2cccs2)CN1c1ccc(Cl)cc1 (stereo unspecified)	i	i	i	i	?
COc1ccc(C(=O)Nc2ccc(C(=O)N3CCOCC3)cc2)cc1OC	i	i	i	i	i
Cc1ccc(S(=O)(=O)N2CCN(S(=O)(=O)c3ccccc3)C2)cc1	i	i	i	i	i
CCSc1ccccc1C(=O)N1CCN(c2nc3ccccc3s2)CC1	nt	nt	?	nt	15µM
CN(CC1CCCO1)S(=O)(=O)c1ccc(C(=O)N2CCN(c3ccccc3)CC2)cc1 (stereo unspecified)	i	i	i	i	i
O=C(Nc1nnc(S(=O)(=O)N2CCCCC2)s1)c1ccc(Cl)cc1	i	i	?	i	i
Cc1ccccc1-c1nn(-c2ccccc2)cc1C(=O)NCC(c1ccco1)N1CCCC1 (stereo unspecified)	i	i	21µM	?	18µM
CCn1cc(C(=O)N[C@H](C(=O)NCCCn2ccnc2)C(C)C)c(=O)c2cc3c(cc21)OCO3	i	i	i	i	i
NC(N)=N/N=C/c1cccc(Cl)c1Cl	21µM	23µM	?	-101	?
CC(NC(=O)CSc1nc2ccc(N)cc2s1)c1ccccc1 (stereo unspecified)	i	i	i	i	?
COc1ccc(NC(=O)COc2ccc(/C=C/c3cccc[n+]3C)cc2OC)cc1	i	i	i	i	i
C/C(=N\NC(=O)OC(C)(C)C)c1ccccc1Br	i	i	i	i	i
Cc1cc(N2CCC(C)CC2)nc(-n2nc(C)cc2C)n1	i[9.24 µM]	i	2.6µM	i	2.6µM
Cc1nn(C(C)C(=O)N/N=C/c2ccc(N(C)C)cc2)c(C)c1[N+](=O)[O-] (stereo unspecified)	i	i	i	i	i
NC1=NC[C@@H](Cc2ccc(O)cc2)N1CCc1cccc(F)c1	i	i	?	i	i
Cn1c(CCN2CCOCC2)nc2cc(NS(=O)(=O)c3ccccc3)ccc21	i	i	i	i	?
CC(C)n1c(=N)c(C(=O)NCCc2ccccc2)cc2c(=O)n3ccccc3nc21	i	i	i	-52	?
CCC(CC)C(=O)Nc1cccc(C(=O)Nc2ccc(S(N)(=O)=O)cc2)c1	i	i	i	i	i
COc1ccc(CCN=C(NS(=O)(=O)c2ccc(Cl)cc2)c2ccccc2)cc1	i	i	?	-66	?
CN(C)C=NC(=O)c1[nH]c2ccc(Cl)cc2c1-c1ccccc1	?	?	?	i	?
C/C(=C\C(=O)Nc1nccs1)c1ccccc1	i	i	i	i	i
CC(C)CC1Nc2ncnc(N3CCN(c4ccccn4)CC3)c2N(Cc2ccccc2)C1=O (stereo unspecified)	i	i	?	-56!	?
CCC(C(=O)Nc1ccc(C(C)=O)cc1)n1c(C)c2cnn(-c3ccccc3)c(=O)c2c1C (stereo unspecified)	nt	nt	23.1µM	nt	?
CCOC(=O)c1c(C)[nH]c(C(=O)NCCc2ccc(OC)c(OC)c2)c1C	i	i	?	i	15µM
COc1ccccc1-c1ccnc(-n2ncc(C(=O)NCc3ccncc3)c2C)n1	nt	nt	i[9.04 µM]	nt	i
Cn1nc(C(C)(C)C)cc1C(=O)N1CCCCC1c1cc(C(=O)Nc2cccc(C#N)c2)no1 (stereo unspecified)	i	?	21µM	i	16µM
O=C(/C=C/c1ccccc1)c1ccccc1	21µM	16µM	15µM	?	i

Compound activity (PubChem)
